# From ChEMBL document CHEMBL2218924, “A broad activity screen in support of a chemogenomic map for kinase signalling research and drug discovery” (Biochem J, 2013)
# Columns and labels:
# [1] = molecular target: Tyrosine-protein kinase SYK (Homo sapiens) (UniProt P43405); details: at 10 µM
# [2] = molecular target: T1, Mitogen-activated protein kinase kinase kinase 7 (Homo sapiens) (UniProt O43318); details: at 1 µM
# T1 sequence (whole entry): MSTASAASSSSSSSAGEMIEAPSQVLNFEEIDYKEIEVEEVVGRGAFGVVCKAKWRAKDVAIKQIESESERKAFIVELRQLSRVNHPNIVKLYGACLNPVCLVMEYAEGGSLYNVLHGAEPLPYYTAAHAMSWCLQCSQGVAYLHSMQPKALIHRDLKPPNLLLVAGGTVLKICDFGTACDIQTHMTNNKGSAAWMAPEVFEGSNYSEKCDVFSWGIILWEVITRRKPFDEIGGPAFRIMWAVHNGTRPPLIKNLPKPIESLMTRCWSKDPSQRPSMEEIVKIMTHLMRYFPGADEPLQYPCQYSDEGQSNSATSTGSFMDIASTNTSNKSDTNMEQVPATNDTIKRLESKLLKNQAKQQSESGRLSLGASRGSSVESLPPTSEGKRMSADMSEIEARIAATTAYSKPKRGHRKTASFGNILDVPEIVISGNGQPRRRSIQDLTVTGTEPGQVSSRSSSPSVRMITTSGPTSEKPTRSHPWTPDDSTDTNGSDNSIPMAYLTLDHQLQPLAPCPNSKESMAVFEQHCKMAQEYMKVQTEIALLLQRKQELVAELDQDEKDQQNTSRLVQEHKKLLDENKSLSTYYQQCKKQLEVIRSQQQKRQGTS
# [3] = molecular target: T1, Mitogen-activated protein kinase kinase kinase 7 (Homo sapiens); details: at 10 µM
# [4] = molecular target: T2, Serine/threonine-protein kinase TAO1 (Homo sapiens) (UniProt Q7L7X3); details: at 1 µM
# T2 sequence (whole entry): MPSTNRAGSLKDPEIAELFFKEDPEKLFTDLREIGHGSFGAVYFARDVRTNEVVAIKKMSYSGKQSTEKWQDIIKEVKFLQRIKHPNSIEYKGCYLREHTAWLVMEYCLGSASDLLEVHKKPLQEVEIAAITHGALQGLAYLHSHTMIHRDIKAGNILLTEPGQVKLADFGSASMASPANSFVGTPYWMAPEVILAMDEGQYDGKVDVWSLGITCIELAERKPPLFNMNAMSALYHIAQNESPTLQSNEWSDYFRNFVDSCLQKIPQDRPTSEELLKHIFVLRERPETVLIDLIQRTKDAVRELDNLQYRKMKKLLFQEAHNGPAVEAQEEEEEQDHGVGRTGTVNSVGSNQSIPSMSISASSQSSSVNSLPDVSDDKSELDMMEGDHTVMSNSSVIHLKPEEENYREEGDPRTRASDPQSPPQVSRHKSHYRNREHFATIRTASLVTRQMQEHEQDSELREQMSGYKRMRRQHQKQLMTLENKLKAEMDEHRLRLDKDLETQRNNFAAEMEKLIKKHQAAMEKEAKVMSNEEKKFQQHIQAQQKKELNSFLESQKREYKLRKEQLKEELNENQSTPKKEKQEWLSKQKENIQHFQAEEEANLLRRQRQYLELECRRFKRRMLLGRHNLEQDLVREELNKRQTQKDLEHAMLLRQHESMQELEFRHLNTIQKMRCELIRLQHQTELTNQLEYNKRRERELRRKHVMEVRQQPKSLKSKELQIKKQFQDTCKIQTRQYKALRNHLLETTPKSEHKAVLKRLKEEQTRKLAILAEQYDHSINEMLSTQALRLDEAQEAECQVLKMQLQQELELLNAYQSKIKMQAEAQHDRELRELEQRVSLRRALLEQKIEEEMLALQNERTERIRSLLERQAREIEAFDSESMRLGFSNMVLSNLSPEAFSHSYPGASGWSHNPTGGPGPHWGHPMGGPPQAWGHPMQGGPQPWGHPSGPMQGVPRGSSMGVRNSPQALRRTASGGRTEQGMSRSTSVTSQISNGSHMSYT
# [5] = molecular target: T2, Serine/threonine-protein kinase TAO1 (Homo sapiens); details: at 10 µM
# [6] = molecular target: T3, Serine/threonine-protein kinase TAO2 (Homo sapiens) (UniProt Q9UL54); details: at 10 µM
# T3 sequence (whole entry): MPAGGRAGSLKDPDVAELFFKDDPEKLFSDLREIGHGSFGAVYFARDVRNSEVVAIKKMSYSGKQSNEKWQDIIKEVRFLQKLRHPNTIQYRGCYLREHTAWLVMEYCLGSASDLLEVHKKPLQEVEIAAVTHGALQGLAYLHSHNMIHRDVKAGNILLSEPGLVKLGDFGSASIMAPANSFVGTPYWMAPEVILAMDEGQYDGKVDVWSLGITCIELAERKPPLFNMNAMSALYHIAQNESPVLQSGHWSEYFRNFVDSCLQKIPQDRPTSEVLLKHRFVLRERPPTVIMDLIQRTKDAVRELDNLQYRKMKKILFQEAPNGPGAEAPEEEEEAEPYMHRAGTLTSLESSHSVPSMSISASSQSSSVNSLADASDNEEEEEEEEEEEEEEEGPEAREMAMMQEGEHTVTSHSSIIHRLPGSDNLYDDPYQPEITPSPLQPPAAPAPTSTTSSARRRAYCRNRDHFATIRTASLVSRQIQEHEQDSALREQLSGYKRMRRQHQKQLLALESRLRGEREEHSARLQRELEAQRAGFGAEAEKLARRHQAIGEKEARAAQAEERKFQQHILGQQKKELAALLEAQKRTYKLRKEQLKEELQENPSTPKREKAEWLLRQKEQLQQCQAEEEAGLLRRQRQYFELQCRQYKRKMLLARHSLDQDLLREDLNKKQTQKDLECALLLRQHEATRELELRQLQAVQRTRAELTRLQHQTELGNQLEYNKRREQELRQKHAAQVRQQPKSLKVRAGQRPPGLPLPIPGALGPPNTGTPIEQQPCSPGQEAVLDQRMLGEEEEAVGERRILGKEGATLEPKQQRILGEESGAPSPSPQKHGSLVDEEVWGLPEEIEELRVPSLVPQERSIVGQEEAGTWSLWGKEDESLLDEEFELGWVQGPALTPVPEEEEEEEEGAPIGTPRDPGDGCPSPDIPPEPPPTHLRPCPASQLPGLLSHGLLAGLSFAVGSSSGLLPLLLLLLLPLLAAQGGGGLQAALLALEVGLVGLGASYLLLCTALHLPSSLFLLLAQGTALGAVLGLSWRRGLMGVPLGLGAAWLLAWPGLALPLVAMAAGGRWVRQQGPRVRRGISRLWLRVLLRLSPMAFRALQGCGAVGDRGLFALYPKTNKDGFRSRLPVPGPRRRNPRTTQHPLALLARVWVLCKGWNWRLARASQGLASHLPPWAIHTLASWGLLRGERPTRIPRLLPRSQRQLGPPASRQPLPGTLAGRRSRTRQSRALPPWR
# [7] = molecular target: T4, Serine/threonine-protein kinase TAO3 (Homo sapiens) (UniProt Q9H2K8); details: at 10 µM
# T4 sequence (whole entry): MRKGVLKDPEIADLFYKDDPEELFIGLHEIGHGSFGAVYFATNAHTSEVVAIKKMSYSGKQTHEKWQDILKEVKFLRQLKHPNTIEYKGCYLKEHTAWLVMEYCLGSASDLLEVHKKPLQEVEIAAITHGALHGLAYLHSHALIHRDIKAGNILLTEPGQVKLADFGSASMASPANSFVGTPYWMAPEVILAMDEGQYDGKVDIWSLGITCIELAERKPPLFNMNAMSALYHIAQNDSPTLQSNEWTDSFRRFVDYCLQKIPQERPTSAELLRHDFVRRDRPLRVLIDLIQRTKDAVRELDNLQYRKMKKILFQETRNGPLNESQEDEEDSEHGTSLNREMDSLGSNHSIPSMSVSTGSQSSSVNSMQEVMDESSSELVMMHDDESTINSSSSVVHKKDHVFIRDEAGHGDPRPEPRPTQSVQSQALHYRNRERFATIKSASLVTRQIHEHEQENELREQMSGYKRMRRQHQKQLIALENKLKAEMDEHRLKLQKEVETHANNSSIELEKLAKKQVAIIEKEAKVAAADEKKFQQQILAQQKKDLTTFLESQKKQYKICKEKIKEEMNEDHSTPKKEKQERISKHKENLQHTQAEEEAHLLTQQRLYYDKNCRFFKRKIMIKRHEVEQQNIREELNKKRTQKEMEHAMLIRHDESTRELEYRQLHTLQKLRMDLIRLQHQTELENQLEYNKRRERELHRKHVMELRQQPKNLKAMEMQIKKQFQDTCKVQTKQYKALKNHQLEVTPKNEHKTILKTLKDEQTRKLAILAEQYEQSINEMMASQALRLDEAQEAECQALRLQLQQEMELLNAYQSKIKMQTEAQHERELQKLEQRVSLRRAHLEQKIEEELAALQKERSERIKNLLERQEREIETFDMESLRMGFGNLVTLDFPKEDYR
# [8] = molecular target: T5, Serine/threonine-protein kinase TBK1 (Homo sapiens) (UniProt Q9UHD2); details: at 1 µM
# T5 sequence (whole entry): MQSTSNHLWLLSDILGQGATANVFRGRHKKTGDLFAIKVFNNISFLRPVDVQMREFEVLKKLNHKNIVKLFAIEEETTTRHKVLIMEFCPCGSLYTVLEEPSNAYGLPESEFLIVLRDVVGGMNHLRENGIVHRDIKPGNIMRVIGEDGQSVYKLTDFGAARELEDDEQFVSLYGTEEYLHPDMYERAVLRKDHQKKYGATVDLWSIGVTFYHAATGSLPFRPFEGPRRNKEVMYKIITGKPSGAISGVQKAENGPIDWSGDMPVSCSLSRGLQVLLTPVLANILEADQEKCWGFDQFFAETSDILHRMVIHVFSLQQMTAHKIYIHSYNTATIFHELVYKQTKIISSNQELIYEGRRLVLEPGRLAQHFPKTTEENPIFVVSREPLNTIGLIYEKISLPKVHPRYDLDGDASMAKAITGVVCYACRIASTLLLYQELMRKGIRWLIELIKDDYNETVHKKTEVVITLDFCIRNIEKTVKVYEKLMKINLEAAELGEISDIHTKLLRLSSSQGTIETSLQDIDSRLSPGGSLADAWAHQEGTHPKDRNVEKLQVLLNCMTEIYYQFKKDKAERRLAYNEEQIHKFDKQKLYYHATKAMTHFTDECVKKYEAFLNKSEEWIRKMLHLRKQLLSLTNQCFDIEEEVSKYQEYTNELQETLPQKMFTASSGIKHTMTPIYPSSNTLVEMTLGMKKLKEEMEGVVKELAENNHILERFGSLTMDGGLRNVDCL
# [9] = molecular target: T5, Serine/threonine-protein kinase TBK1 (Homo sapiens); details: at 10 µM
# [10] = molecular target: T6, Inhibitor of nuclear factor kappa-B kinase subunit alpha (Homo sapiens) (UniProt O15111); details: at 10 µM
# T6 sequence (whole entry): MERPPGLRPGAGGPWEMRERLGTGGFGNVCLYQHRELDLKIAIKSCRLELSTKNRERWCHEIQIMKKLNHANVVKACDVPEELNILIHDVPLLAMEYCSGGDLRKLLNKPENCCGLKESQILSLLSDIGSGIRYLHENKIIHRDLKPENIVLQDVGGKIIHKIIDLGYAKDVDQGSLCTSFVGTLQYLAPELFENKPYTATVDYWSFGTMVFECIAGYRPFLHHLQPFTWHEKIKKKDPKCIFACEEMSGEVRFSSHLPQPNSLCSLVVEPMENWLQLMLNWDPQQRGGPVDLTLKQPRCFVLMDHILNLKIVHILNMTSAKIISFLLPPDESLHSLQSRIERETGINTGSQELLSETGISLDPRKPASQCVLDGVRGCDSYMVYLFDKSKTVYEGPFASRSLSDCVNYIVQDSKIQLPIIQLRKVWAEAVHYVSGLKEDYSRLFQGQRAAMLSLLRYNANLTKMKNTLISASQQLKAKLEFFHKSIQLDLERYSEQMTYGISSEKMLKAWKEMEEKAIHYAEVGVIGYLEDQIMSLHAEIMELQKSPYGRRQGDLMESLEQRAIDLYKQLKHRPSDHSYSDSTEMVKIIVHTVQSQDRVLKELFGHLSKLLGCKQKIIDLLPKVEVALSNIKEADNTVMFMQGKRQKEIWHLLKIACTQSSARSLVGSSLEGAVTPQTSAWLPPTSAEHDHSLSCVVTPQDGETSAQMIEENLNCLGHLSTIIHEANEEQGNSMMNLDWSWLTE
# [11] = molecular target: Insulin receptor (Homo sapiens) (UniProt P06213); details: at 1 µM
# [12] = molecular target: T3, Serine/threonine-protein kinase TAO2 (Homo sapiens); details: at 1 µM
# [13] = molecular target: T4, Serine/threonine-protein kinase TAO3 (Homo sapiens); details: at 1 µM
# [14] = molecular target: Insulin-like growth factor 1 receptor (Homo sapiens) (UniProt P08069); details: at 10 µM
# Insulin-like growth factor 1 receptor (Homo sapiens), sequence (P08069 31-736 limits assumed): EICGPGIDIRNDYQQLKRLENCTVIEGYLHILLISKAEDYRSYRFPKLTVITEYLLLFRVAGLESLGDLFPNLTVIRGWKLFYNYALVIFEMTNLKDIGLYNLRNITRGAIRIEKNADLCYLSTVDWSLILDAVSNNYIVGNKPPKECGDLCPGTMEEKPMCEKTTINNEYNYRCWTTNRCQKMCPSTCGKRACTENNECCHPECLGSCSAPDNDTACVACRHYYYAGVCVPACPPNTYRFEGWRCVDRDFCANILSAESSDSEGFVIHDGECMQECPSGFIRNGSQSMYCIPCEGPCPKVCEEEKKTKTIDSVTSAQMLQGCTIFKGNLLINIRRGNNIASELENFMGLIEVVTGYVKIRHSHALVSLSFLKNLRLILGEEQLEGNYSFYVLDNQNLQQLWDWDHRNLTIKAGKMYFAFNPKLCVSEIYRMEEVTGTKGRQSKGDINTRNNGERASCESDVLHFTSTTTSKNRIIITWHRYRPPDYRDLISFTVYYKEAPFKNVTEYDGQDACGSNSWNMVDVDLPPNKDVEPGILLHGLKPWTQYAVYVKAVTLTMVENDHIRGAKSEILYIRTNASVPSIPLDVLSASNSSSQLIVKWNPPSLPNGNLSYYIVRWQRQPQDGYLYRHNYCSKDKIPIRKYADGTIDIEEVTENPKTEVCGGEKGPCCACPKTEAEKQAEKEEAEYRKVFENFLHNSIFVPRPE
# Insulin-like growth factor 1 receptor (Homo sapiens), sequence (P08069 741-1367 limits assumed): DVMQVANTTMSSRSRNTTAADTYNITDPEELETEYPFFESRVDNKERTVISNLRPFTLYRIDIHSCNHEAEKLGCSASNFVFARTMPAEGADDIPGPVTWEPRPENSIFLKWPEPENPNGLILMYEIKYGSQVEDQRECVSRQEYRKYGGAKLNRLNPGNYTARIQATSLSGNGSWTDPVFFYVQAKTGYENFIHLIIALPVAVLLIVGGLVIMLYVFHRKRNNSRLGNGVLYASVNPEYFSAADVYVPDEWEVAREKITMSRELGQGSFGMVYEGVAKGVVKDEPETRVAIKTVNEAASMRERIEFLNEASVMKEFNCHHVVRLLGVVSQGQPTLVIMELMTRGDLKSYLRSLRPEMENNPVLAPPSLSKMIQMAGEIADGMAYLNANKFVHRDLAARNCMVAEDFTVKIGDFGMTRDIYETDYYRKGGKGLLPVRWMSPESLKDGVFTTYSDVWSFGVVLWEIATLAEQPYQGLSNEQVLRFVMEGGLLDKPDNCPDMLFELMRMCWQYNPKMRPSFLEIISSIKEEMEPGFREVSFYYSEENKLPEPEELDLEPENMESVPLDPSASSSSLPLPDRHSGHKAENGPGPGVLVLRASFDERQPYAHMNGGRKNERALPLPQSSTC
# Insulin receptor (Homo sapiens), sequence (P06213 28-758 limits assumed): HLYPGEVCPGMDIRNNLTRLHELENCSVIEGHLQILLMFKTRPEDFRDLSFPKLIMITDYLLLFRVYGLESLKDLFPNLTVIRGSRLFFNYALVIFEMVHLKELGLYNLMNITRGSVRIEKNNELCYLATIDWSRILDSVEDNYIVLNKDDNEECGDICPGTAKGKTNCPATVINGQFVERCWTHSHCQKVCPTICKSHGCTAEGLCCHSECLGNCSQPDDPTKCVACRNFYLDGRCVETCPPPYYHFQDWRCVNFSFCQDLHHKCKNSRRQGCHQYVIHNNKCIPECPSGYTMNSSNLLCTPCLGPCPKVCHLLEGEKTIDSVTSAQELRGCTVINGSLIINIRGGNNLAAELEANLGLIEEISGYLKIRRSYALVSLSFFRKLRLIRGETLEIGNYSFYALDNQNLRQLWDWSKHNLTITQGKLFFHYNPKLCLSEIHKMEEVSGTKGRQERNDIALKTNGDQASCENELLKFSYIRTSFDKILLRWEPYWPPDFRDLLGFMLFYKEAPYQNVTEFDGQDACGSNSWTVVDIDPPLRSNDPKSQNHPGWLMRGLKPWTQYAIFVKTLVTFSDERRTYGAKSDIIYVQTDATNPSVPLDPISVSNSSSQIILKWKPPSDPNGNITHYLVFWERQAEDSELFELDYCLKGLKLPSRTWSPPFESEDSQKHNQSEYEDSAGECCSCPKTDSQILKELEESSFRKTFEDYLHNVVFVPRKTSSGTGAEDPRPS
# Insulin receptor (Homo sapiens), sequence (P06213 763-1382 limits assumed): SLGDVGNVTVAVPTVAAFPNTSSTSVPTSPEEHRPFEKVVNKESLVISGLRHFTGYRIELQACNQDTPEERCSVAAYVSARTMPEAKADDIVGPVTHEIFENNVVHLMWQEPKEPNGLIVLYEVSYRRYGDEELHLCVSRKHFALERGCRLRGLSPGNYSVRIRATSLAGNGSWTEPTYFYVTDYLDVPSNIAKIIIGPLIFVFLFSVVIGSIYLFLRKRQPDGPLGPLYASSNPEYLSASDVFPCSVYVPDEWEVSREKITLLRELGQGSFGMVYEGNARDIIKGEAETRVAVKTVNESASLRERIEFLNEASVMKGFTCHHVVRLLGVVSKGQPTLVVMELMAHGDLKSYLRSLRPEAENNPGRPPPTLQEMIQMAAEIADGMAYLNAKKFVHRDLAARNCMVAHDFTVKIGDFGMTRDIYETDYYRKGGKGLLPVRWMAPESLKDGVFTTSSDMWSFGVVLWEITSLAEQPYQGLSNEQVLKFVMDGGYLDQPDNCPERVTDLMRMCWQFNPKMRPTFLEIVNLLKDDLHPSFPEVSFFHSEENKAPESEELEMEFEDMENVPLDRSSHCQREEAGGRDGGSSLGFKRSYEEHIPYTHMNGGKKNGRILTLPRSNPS
smiles,measurement,setting,value
CSc1nc(-c2ccc(F)cc2)c(-c2ccnc(NC(C)c3ccccc3)c2)[nH]1 (stereo not given),residual activity,[1],75%
same,residual activity,[2],101%
same,residual activity,[3],93%
same,residual activity,[4],102%
same,residual activity,[5],83%
same,residual activity,[6],83%
same,residual activity,[7],91%
same,residual activity,[8],102%
same,residual activity,[9],77%
same,residual activity,[10],95%
same,residual activity,[11],126%
O=C1NC(=O)C(c2c[nH]c3ccccc23)=C1c1c[nH]c2ccccc12,residual activity,[1],82%
same,residual activity,[3],75%
same,residual activity,[12],82%
same,residual activity,[6],35%
same,residual activity,[13],69%
same,residual activity,[7],26%
same,residual activity,[8],70%
same,residual activity,[9],14%
same,residual activity,[14],76%
